# NPSR antag = blocks cAMP signaling of the human neuropeptide S receptor; CHO-NPSR cells, cAMP TR-FRET, antagonist mode; actives 1% (n = 220,000); Potency, µM (doses to about 38.3 µM), inactives show at the highest dose activity change, negative = inhibition, actives largely listed as inhibitors; note: potency is the fitted concentration of half-maximal effect; % is set by controls: 0 for no effect and ±100 for the full control effect; nearly all actives have a fitted effect of over 50% in size
# PTHR1 ag = agonists of human PTHR1 parathyroid hormone receptor; HEK293 GP2 PTHR1 cells, GloSensor cAMP luminescence, 1 h; Potency, µM (titrated, usually from 115 µM), inactives show top-dose activation, actives largely listed as activators; actives 0.075% (n = 410,000); note: potency is the fitted concentration of half-maximal effect; nearly all actives have a fitted effect of over 55% in size
#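 HEK-293-derived GP2 cells expressing PTHR1 and a GloSensor cAMP reporter, 3,000/well, plated overnight, given luciferin plus IBMX (each 0.5 mM as added) for 1 h at 37 °C, then compound for 1 h at 37 °C. Luminescence was read after 15 min at room temperature.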
# RXFP1 ag = RXFP1 (human) receptor agonism. Q9HBX9. HEK293T-RXFP1 cAMP TR-FRET, 30 min; response scale: percent of porcine relaxin response, buffer zero. Potency, µM (top dose mostly 57.5 µM), for the others: top-dose activation, actives largely listed as activators. actives 0.3% (n = 370,000); note: potency is the fitted concentration of half-maximal effect; % is set by controls: 0 for no effect and ±100 for the full control effect; nearly all actives have a fitted effect of over 60% in size
#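 cAMP rise read by TR-FRET after 30 min, 37C compound exposure (up to 58 uM) in RXFP1-transfected HEK293 cells with Ro 20174 present. EC50 from Hill-equation fits, with 29 nM porcine relaxin as 100% and buffer as basal.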
# TCR activator = activates T cell receptor signaling. primary human leukocytes, anti-CD3, IL-2 HTRF, 48 h. Potency, µM (top dose mostly 9.22 µM), for the others: at the top dose activation of IL-2 secretion, hits mostly activators. 330,000 tested, under 10 active; note: % of control where 0% means no effect
#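 Primary human leukocytes incubated 48 hr with anti-CD3 beads plus compound, without co-stimulation. Secreted IL-2 measured by HTRF (europium cryptate/d2 anti-IL-2 pair, 320 nm excitation, 665 nm emission).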
# TSHR antag = antagonists of human thyroid stimulating hormone receptor | P16473 | TSHR-expressing cells, TSH-stimulated cAMP HTRF, 2 h; active compounds read low | activity change, negative = inhibition, % at 11.5 µM | actives 0.2% (n = 330,000);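 active = activity change below a set negative limit, meaning inhibition stronger than a set level, cut at about -70% in these data; inconclusive = activity change between two set negative limits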; note: % is set by controls: 0 for no effect and ±100 for the full control effect
# Target sequence (P16473 whole entry, looked up): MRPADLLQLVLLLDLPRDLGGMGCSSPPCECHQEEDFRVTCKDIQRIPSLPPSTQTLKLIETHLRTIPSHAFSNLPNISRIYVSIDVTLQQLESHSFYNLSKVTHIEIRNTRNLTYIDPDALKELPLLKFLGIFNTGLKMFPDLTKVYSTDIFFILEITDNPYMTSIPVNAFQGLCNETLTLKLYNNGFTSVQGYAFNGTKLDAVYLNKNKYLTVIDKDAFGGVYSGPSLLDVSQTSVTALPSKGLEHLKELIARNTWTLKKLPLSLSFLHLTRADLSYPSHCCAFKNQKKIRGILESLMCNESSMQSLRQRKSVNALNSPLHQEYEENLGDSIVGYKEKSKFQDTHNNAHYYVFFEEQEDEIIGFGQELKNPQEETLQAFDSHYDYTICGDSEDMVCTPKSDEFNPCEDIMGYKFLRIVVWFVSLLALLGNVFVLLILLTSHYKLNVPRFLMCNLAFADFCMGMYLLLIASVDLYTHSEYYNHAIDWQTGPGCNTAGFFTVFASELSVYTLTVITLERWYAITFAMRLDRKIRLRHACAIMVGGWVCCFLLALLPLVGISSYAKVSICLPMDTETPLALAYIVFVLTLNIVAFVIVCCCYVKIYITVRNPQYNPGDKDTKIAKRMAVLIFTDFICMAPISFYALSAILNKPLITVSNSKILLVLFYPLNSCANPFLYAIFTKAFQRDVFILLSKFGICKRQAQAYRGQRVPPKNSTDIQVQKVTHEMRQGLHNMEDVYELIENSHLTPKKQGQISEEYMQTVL
#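 TSHR-expressing cells were treated with compounds, then stimulated with TSH at EC80 (4nM final) for 2 hours at 37 deg C. Cellular cAMP was measured by HTRF competition between lysate cAMP and cAMP-d2 for a cryptate-labelled anti-cAMP antibody.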
# RXFP1 antag = antagonists of human relaxin receptor RXFP1; Q9HBX9; HEK293-RXFP1, relaxin-stimulated cAMP HTRF, 30 min; active compounds read low; activity change, negative = inhibition, % at 57.5 µM; actives 0.59% (n = 350,000);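 active = activity change of -60% or lower, but not beyond a set lower limit; inconclusive = change between -60% and -40%, or beyond the set limit; inactive = change above -40%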; note: % is set by controls: 0 for no effect and ±100 for the full control effect
# Starred values were filed as active, the others as inactive; i = inactive; ? = inconclusive; / = no result shown; ! = not active in a repeat; [ ] = remark or other dose. The sample as a whole holds a higher share of hits than the screen did. Unless noted, calls come from the whole dose curve; as a rule, active = well fitted curve in the direction sought with a large enough effect; inconclusive = small, poorly fitted or top-dose-only effect, or another doubt; inactive = no such curve, though single readings can be large; an effect the other way counts as inactive or inconclusive.
SMILES,NPSR antag,PTHR1 ag,RXFP1 ag,TCR activator,TSHR antag,RXFP1 antag
Cc1ccc(NC(=O)C2=C(c3ccccc3)S(=O)(=O)CCS2(=O)=O)cc1,10µM*,-31%,-5%,-5%,-48,?
Cc1cc(C)cc(OCC(=O)N(Cc2ccco2)Cc2ccccc2Cl)c1,/,-26%,0%,/,/,-36
COc1cc(C2C(C(=O)c3cc4ccccc4o3)=C(O)C(=O)N2c2cc(C)on2)cc(OC)c1OC (centres undefined),/,-29%,?,-8%,8,6
CC1(C(=O)NC2CCCCC2)Cc2ccccc2C(=O)N1Cc1ccccc1Cl (centres undefined),/,-13%,5%,/,/,9
O=C(Nc1ccc(OC(F)(F)F)cc1)Nc1cccc([N+](=O)[O-])c1,?,-35%,-1%,0%[46.1 µM],?,-74*
CCOc1ccc(CCNC(=O)c2ccc3c(=O)[nH]c4c(C(=O)NC(C)C)sc(=S)n4c3c2)cc1,/,-41%,2%,3%,-85*,22
COCCCn1c(SCC(=O)OC2CCCCC2)nnc1-c1cccs1,-14%[46.1 µM],0.28µM*,3%,-23%,1,10
O=C(Nc1ccccc1N1CCCC1)c1cc2ccccc2o1,?,-17%,1%,6%,-4,-6
O=C(CCl)N(c1ccc(Cl)cc1)c1c[nH]c2ccccc12,7.9µM*,i,0%,-2%,-17,-3
COc1cc(C2Nc3c(F)cccc3C3C=CCC32)cc(Br)c1OC (centres undefined),-17%,-11%,-2%,-2%,-6,-65*
CC1CCN(C(=O)CN2CC(C)Sc3ccccc32)CC1 (centres undefined),/,i,0%,/,/,-13
Cn1c(=O)c2c(ncn2CC(=O)NC2CCCCC2)n(C)c1=O,/,?,16µM*,-13%,13,4
Cc1ccc([C@H]2Nc3ccc(S(=O)(=O)Nc4cccc(Cl)c4C)cc3[C@H]3C=CC[C@H]32)cc1,/,i,2%,/,/,-62*
CCOC(=O)c1cnc(-n2nc(C)cc2C)nc1NC1CCCC1,1.3µM*,-27%,-2%,2%,-5,-25
Cc1cc(C)nc(-n2nc(C)c3c2N(Cc2ccccc2C)C(=O)CC3c2ccc(Cl)cc2)n1 (centres undefined),/,-13%,-4%,/,/,-7
CCOC(=O)c1ccc(N2C(=O)c3[nH]nc(-c4ccc(C)cc4)c3C2c2cccs2)cc1 (centres undefined),/,-21%,0%,/,/,/
Cc1nn2c(=O)cc(COC(=O)c3cccc(NC(=O)COc4ccccc4C)c3)nc2s1,/,-36%,0%,/,/,-8
COC(=O)c1sc(NC(=S)NNC(=O)c2c(Br)c(C)nn2C)c(C(=O)OC)c1C,/,-95%,25µM*,-57%,i,31
CCc1cccc(NC(=O)CCc2nc3cccnc3n2-c2ccccc2)c1,/,-10%,3%,/,/,-8
CO[C@@]1(NC(=O)CSC(F)F)C(=O)N2C(C(=O)O)=C(CSc3nnnn3CCO)CO[C@@H]21,/,/,/,/,/,16
COCCn1c(SCC(=O)Nc2ccc(F)c(Cl)c2)nc2c(oc3ccccc32)c1=O,/,i,-1%,/,/,/
CC(=O)c1ccc(N(CC(=O)NC2CCCC2)C(=O)c2csnn2)cc1,/,i,0%,0%,0,-82*
CCOC(=O)C1CCCN(C(=O)c2cc(S(=O)(=O)N(C)C)ccc2N2CCCC2)C1 (centres undefined),/,2%,-1%,7%,/,-71*
N/C(=N\OC(=O)c1cccs1)C1(c2ccc(Cl)cc2Cl)CC1,10%,i,1%,4%,3,-115*
Cc1cccc(C(=O)NCC(c2ccco2)S(=O)(=O)c2cccs2)c1 (centres undefined),/,i,-1%,/,/,1
SMILES,NPSR antag,PTHR1 ag,RXFP1 ag,TCR activator,TSHR antag,RXFP1 antag
Cc1[nH]c2ccc(C(=O)NCCCN3CCCCC3)cc2c1C,/,18µM*!,1%,-1%,-2,-10
O=C(c1cccn1-c1nnc(N2CCCCC2)s1)N1CCN(c2ccccc2)CC1,/,4%,1%,/,/,-8
COC(=O)c1ccc([C@H]2Nc3ccc(S(=O)(=O)Nc4cccc(C)c4)cc3[C@H]3C=CC[C@H]32)cc1,/,i,3%,/,/,-70*
CC(/C=N/NC(=O)c1cc(-c2ccc(C)o2)[nH]n1)=C\c1ccccc1,-4%,-12%,1%,1%[46.1 µM],-1,-16
CCC(C(=O)NCCCN1CCOCC1)n1c2ccccc2c2nc(=O)cc(C)n21 (centres undefined),/,-28%,0%,-2%,-11,-70*
O=C(CC1SC(=O)N(c2ccccc2)C1=O)Nc1ccc(Br)cc1 (centres undefined),-13%,i,-1%,-2%,-3,?
COc1ccc(NC(=O)c2ccc3c(c2)NC(=O)CS3)cc1S(=O)(=O)Nc1ccc(Br)cc1,-19%,i,-1%,0%,-35,-3
COc1cc(/C=N/NC(=O)c2ccncc2)ccc1OCC(=O)Nc1ccccc1,/,i,-2%,-2%,5,-74*
COc1ccc(C(=O)NCCCN2CCN(CCCNC(=O)c3ccc(OC)c(OC)c3)CC2)cc1OC,/,-11%,0%,0%,4,-75*
OC1(c2ccc(Cl)cc2)CN(c2ccccc2)C2=[N+]1CCS2 (centres undefined),10µM*,-21%,1%,7%,-13,-26
C[C@H](CN1CCCC1)C(=O)c1ccc(C(F)(F)F)cc1,/,/,/,/,/,8
O=C(Nc1ccc(Oc2c(F)c(F)c(F)c(F)c2F)cc1)OC1CCN2Cc3ccccc3N=C12 (centres undefined),2µM*,-28%,0%,-3%,-8,-14
O=C(NCCc1csc(-c2cccc(F)c2)n1)c1cccs1,/,0%,0%,/,/,1
O=[N+]([O-])c1ccc2c(c1Nc1ccccc1)=NC1(CCCCC1)N=2,-11%[46.1 µM],i,-1%,2%,15,3
COc1ccc(OC)c(S(=O)(=O)Nc2cc(OC)c(Cl)cc2OC)c1,?,i,1%,/,/,0
Cc1cccc(CN2C(=O)/C(=C\c3ccc(C(=O)NCCN4CCOCC4)cc3)Sc3ccccc32)c1,/,-20%,2%,1%,-3,-87*
COc1ccc(OC)c(NC(=O)C2CCN(S(=O)(=O)c3ccc4c(c3)CCCC(=O)N4)CC2)c1,/,i,-3%,/,/,/
CCN1CCN(Cc2c(O)ccc3c2O/C(=C\C=C\c2ccccc2)C3=O)CC1,4µM*,-23%,2%,-7%[46.1 µM],14,-2
CCOC(=O)/C(C#N)=C\c1ccc(CC)s1,-14%[46.1 µM],i,0%,2%,25,5

# From PubChem BioAssay
